Source: PubChem BioAssay AID602476 (National Center for Advancing Translational Sciences (NCATS), 2012)
Inconclusive results are not listed. Values without a mark were called inactive. Activity calls are given as the source filed them. The call rests on the fitted dose curve; in most records, active means well fitted activation curve with a large enough effect; inconclusive means small, poorly fitted or top-dose-only effect; inactive means flat fitted curve, though single readings scatter.

Test: FLuc inhibitory activity for the follow-up compounds in a cell-based translational read-through assay
Details: GripTite 293 FLucUGA read-through, luminescence, 48 h; series mostly up to 38.3 µM; activation (read-through/stabilization): at the top concentration
Excerpt: NCGC Assay Overview: Firefly (Photinus pyralis) luciferase is one of the most commonly used transcriptional reporters. It is considered one of the more dynamically responsive reporters - that is, responsive to changes in reporter transcription - as it requires no post-translational modifications and is enzymatically active directly after protein synthesis (Wood, 1998). With no endogenous expression in mammalian cells and without the requirement of external excitation, it offers very little background signal, thus generally providing excellent signal to background for most assays. Previous profiling work to determine the prevalence of compounds that affect FLuc enzymatic activity (PubChem AID 411) identified that ~3% of the MLSMR library (then at ~72K) inhibited FLuc (Auld et al., 2008). […] Of the compounds identified in this profile that inhibited FLuc, 151 compounds were selected for further analysis, in an effort to better understand their mode of inhibiting FLuc. The assay described here was to determine the activity of the compounds in a cell-based firefly luciferase reporter gene assay originally designed to identify compounds that enchanced translational read-through of a FLuc cDNA that contained a premature stop codon (Auld et al., 2009; Auld et al., 2010). Compounds that enhance translational read-through or compounds that stabilize FLuc intracellularly are identified as active compounds in the assay.
NCGC Assay Protocol Summary: Reagents: Transient transfection of FlucUGA construct: TransFast Transfection Reagent (Promega #E2431); FLucUGA construct (refer to Auld et al., 2009) #GripTite 293 MSR Cell Line (Invitrogen #R795-07) #Complete growth media: DMEM (Invitrogen #11965), 10% HIFBS, 0.1mM MEM NEAA, 5mL/L pen-strep (of 5000U/mL stock), 600ug/mL Geneticin #Assay media: DMEM without phenol red (Invitrogen #21063), 5% charcoal-stripped HIFBS (Hyclone #SH30071.03), 0.1mM MEM NEAA In-house detection reagent: 300mM Tris-HCl, 300mM Trizma base, 300mM MgCl, 1% Triton-X100, 5mM DTT, 500uM Coenzyme A trilithium salt (Sigma #C3019),450uM ATP (Sigma #A7699), 1mM D-luciferin sodium salt monohydrate (Biosynth #L8240) Control compounds used were two known firefly luciferase inhibitors (3-(5-(3-chlorophenyl)-1,2,4-oxadiazol-3-yl)benzoic acid and 5-(2-fluorophenyl)-3-phenyl-1,2,4-oxadiazole), and DMSO. Assay Summary: Transient transfection of FlucUGA construct: Day 1: GripTite cells were plated in T175 flasks at a density of 1.75 x 10^7 cells/T175 flask in complete growth media without Geneticin and allowed to grow ON in a 37 degrees Celsius incubator. Day 2: Cells in T175 flask were transfected - with 10ug of DNA and 30uL Transfast in 12mL complete growth media without serum and without Geneticin for 4 hours at 37 degrees Celsius. After incubation, cells were trypsinized, spun down, and resuspended to a concentration of 3.3 x 10^5 cells/mL in assay media. 6uL of cells in assay buffer were dispensed at 2000cells/well (3.3 x 10^5 cells/mL) into Greiner solid-white TC-treated 1536-well plates using a Multidrop Combi (Thermo Fisher Scientific). Plates were incubated for one hour at 37 degree Celsius, 95% humidity, 5% CO2. These assay plates were then treated with 23nL of compound or DMSO using a Kalypsys pin tool, which allows for delivery of a 12-point titration of each compound to the assay plate, with a final compound concentration ranging from approximately ~38uM to 0.2nM. Assay plates were then incubated for 48 hours. After incubation, plates were washed three times with DPBS (7uL/well). After the third wash, 6uL of DPBS was added to each well. 3uL of 3X luciferase detection reagent was then added to each well using a flying reagent dispenser (FRD). After a 15 minute incubation to allow for cell lysis, luciferase activity was measured using a ViewLux CCD imager (PerkinElmer), with an average exposure time of 2-12 seconds.

Row | Compound | activation (read-through/stabilization) [%] | Potency
1 | O=C(O)c1cccc(NC(=O)c2ccc(S(=O)(=O)c3ccccc3)cc2)c1 | 19.9 | –
2 | O=C(O)c1cccc(NC(=O)c2cccc(NC(=O)C3CCCO3)c2)c1 (stereo not given) | 6.33 | –
3 | Cc1cccc(C(=O)Nc2ccc(-c3nc4ccccc4s3)cc2Cl)c1 | -2.98 | –
4 | Nc1ccc2nc(-c3ccccc3)sc2c1 | – | 4 µM (active)
5 | O=C(Nc1ccccc1C(=O)O)c1cccc(C(=O)Nc2ccccc2C(=O)O)c1 | -0.133 | –
6 | O=C(Nc1ccccc1C(=O)O)c1cccc(NC(=O)c2ccccc2Cl)c1 | 6.67 | –
7 | COc1ccc2nc(NC(=O)c3ccc(NS(=O)(=O)c4cccs4)cc3)sc2c1 | 22.3 | –
8 | CC(C)(C)C(=O)Nc1ccc(-c2nc3ccccc3s2)cc1 | – | 0.0318 µM (active)
9 | Cc1cccc(NS(=O)(=O)c2cccc(C(=O)Nc3cccc(C(=O)O)c3)c2)c1 | 0.708 | –
10 | O=C(Nc1ccccc1C(=O)O)c1ccc(NC(=O)C2CC2)cc1 | 6.5 | –
11 | O=C(Nc1ccccc1C(=O)O)c1cccc(NC(=O)c2ccc(Br)o2)c1 | -0.434 | –
12 | O=C(Nc1ccccc1C(=O)O)c1ccc(NC(=O)C2CCCCC2)cc1 | 2.48 | –
13 | CCOc1ccc2nc(NC(=O)c3ccoc3C)sc2c1 | – | 1.79 µM (active)
14 | O=C(O)c1ccc(NC(=O)c2cccc(NC(=O)c3cccs3)c2)cc1 | 5.6 | –
15 | CN=c1scc(-c2ccccc2F)n1/N=C/c1ccc[nH]1 | – | 0.0504 µM (active)
16 | O=C(O)c1cccc(NC(=O)c2ccc(Cl)c(S(=O)(=O)N3CCCCCC3)c2)c1 | – | 0.711 µM (active)
17 | Nc1ccccc1-c1nc2ccccc2s1 | – | 17.9 µM (active)
18 | Nc1ccc(-c2nc3ccc(N)cc3s2)cc1 | – | 15.9 µM (active)
19 | COc1cccc(OC)c1C(=O)Nc1cccc(C(=O)Nc2cccc(C(=O)O)c2)c1 | 4.55 | –
20 | O=C(O)c1ccccc1NC(=O)c1ccccc1Nc1ccccc1 | -0.386 | –

Row | Compound | activation (read-through/stabilization) [%] | Potency
21 | COc1ccc2nc(NC(=O)c3ccc(S(=O)(=O)N4CCCC(C)C4)cc3)sc2c1 (stereo not given) | 12 | –
22 | CCCOc1cccc(C(=O)Nc2ccc(-c3nc4ccccc4s3)c(Cl)c2)c1 | -1.76 | –
23 | O=C(Nc1ccccc1C(=O)O)c1cc(S(=O)(=O)NCc2ccccc2)ccc1Cl | -0.131 | –
24 | O=C(O)c1cccc(NC(=O)c2cccc(S(=O)(=O)N3CCc4ccccc43)c2)c1 | 27.6 | –
25 | COc1ccc2nc(NC(=O)c3cccc(S(=O)(=O)N4CCOCC4)c3)sc2c1 | 3.78 | –
26 | CC(=O)Nc1cccc(C(=O)Nc2ccccc2C(=O)O)c1 | 6.03 | –
27 | CCCC(=O)Nc1nc2ccc(OCC)cc2s1 | – | 12.6 µM (active)
28 | Cc1ccc(C(=O)Nc2cccc(C(=O)O)c2)cc1 | – | 4.49 µM (active)
29 | O=C(Nc1ccccc1-c1nc2ccccc2s1)c1cccnc1 | 6.24 | –
30 | Cc1c(C)c2ccc(OCC(=O)Nc3ccccn3)c(C)c2oc1=O | – | 5.04 µM (active)
31 | CCOc1c(Cl)cc(C(=O)Nc2ccccc2C(=O)O)cc1Cl | 22.5 | –
32 | O=C(O)c1ccc(NC(=O)c2ccccc2NC(=O)c2cccc(Br)c2)cc1 | 18.1 | –
33 | O=C(Nc1ccccc1C(=O)O)c1cc(S(=O)(=O)Nc2ccccc2)ccc1Cl | 6.74 | –
34 | COc1cccc(-c2nc3ccccc3s2)c1 | – | 1.26 µM (active)
35 | COc1c(C)cccc1C(=O)Nc1ccc(-c2nc3ccccc3s2)c(Cl)c1 | 3.17 | –
36 | O=C(Nc1ccccc1C(=O)O)c1cc(S(=O)(=O)Nc2cccc(F)c2)ccc1Cl | -1.78 | –
37 | COc1ccc2nc(NC(=O)c3ccccc3C(=O)O)sc2c1 | 1.21 | –
38 | COc1cc(C(=O)Nc2cc(C)c(O)c(-c3nc4ccccc4s3)c2)cc(OC)c1OC | 6.27 | –
39 | O=C(Cc1ccccc1)Nc1ccccc1C(=O)Nc1ccc(C(=O)O)cc1 | 2.61 | –
40 | CN(C)S(=O)(=O)c1ccc(C(=O)Nc2cccc(C(=O)O)c2)cc1 | 16.7 | –
